Experimental data taken from PubChem BioAssay (NCATS).
Inconclusive results are not listed. Entries that show only a call come without a potency. The source made the active and inactive calls. Calls come from the whole dose curve; as a rule, active = well fitted inhibition curve with a large enough effect; inconclusive = small, poorly fitted or top-dose-only effect; inactive = no such curve, though single readings can be large or run the other way.

What follows are molecules tested against Furin (Homo sapiens) (UniProt P09958) (assay: Furin counterscreen qHTS for Zika virus inhibitors (AID 1347149; note: nearly all actives have a fitted effect of over 70% in size)). Settings: furin enzymatic counterscreen, fluorogenic substrate; series mostly up to 57.5 µM.
Procedure, shortened: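 Counterscreen measures cleavage of 2 microM BOC-RVRR-AMC, below its ~15 microM Km, by 5 nM full-length human furin at pH 7.0 after a 15-min compound preincubation. Inhibition derives from the 15-min fluorescence increase at 37C.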
Potency is the fitted concentration of half-maximal effect.

Furin (Homo sapiens), sequence (P09958 whole entry, looked up): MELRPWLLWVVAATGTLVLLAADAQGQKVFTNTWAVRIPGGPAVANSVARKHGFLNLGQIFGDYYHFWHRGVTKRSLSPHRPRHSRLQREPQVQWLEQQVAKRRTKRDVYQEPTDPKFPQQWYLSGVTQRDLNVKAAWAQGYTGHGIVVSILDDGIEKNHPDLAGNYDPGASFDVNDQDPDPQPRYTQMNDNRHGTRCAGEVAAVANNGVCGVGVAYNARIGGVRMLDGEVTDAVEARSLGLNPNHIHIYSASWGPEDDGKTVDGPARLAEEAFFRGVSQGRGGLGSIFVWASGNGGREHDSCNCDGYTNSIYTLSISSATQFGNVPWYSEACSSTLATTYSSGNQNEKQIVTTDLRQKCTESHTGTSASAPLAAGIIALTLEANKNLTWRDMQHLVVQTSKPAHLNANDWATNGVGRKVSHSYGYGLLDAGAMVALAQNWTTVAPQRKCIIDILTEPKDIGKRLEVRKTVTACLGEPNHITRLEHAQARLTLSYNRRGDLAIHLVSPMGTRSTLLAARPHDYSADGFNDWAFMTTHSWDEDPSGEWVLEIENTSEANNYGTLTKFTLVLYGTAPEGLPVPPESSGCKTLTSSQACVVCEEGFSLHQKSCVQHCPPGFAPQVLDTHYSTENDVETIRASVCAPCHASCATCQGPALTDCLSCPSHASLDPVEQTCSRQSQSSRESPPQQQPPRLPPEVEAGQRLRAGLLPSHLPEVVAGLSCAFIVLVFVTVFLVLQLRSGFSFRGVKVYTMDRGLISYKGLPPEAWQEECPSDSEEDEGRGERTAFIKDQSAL

**Q.** `Cc1ccccc1CNc1ncnc2c1ncn2C1OC(CO)C(O)C1O` (centres undefined) was tested. Which Potency did it give?
**A.** The Potency was “inactive”.

**Q.** `COC(=O)C1=C(C)NC(C)=C(C(=O)OC)C1c1cccc(NC(=O)NCCCN2CCC(c3cccc(OC)c3)CC2)c1` was tested. Which Potency did it give?
**A.** Its Potency is 30.3 µM (active).

**Q.** For `C=C[C@@H]1CN2CC[C@@H]1C[C@H]2[C@H](O)c1ccnc2ccc(OC)cc12`, which Potency is on record?
**A.** Its Potency is 24.1 µM (active).

**Q.** With `COc1ccc(Br)cc1S(=O)(=O)NC(=O)/C=C/c1ccccc1Cc1ccc2ccccc2c1` as the molecule, how does the Potency read?
**A.** The Potency was 27 µM (active).

**Q.** For `CC[C@@H](C)[C@H]1O[C@]2(CC[C@H]1C)C[C@@H]1C[C@@H](CC=C(C)[C@@H](O[C@H]3C[C@H](OC)[C@@H](O[C@H]4C[C@H](OC)[C@@H](O)[C@H](C)O4)[C@H](C)O3)[C@@H](C)C=CC=C3CO[C@@H]4[C@H](O)C(C)=C[C@@H](C(=O)O1)[C@]34O)O2`, which Potency is on record?
**A.** The Potency was “inactive”.

**Q.** `CN1CCN(c2cc3c(nn2)Oc2ccccc2N3C)CC1` was tested. Which Potency did it give?
**A.** The Potency was 11.8 µM (active).

Each molecule was assayed on Zika virus NS2B-NS3 protease (unlinked) (assay: Optimization of GU AMC qHTS for Zika virus inhibitors: Unlinked NS2B-NS3 protease assay (AID 1347151; note: nearly all actives have a fitted effect of over 80% in size)). Settings: recombinant ZIKV NS2B-NS3 protease, fluorogenic AMC substrate; series mostly up to 52.5 µM.
Procedure, shortened: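 Noncovalent complex of NS2B hydrophilic domain and NS3 protease domain, 25 nM final, in 10 mM Tris-HCl pH 8.0, 0.01% Tween 20. AMC fluorescence change over 15 min at room temperature was fitted to a 4-parameter Hill equation.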

**Q.** `CCCCC#Cc1nc(NC)c2ncn([C@@H]3O[C@H](CO)[C@@H](O)[C@H]3O)c2n1` was tested. Which Potency did it give?
**A.** The Potency was “inactive”.

**Q.** Which Potency does the source give for `Brc1c(Br)c(Br)c2n[nH]nc2c1Br` here?
**A.** Its Potency is 26.7 µM (active).

**Q.** For `COc1ccccc1CN[C@@H]1CCCN[C@@H]1c1ccccc1`, which Potency is on record?
**A.** The Potency was “inactive”.

**Q.** Which Potency does the source give for `CN(C)c1nc(N)c(C(=O)N=C(N)N)nc1Cl` here?
**A.** Its Potency is “inactive”.

**Q.** Which Potency does the source give for `CCN1/C(=C/C(C)=O)Sc2ccc(OC)cc21` here?
**A.** Its Potency is “inactive”.

**Q.** How did the Potency turn out when `Cc1ccccc1CNc1ncnc2c1ncn2C1OC(CO)C(O)C1O` (centres undefined) was run?
**A.** Its Potency is “inactive”.

**Q.** How did the Potency turn out when `CN1CCc2cc(NC(=O)Nc3cccnc3)ccc21` was run?
**A.** The Potency was “inactive”.

**Q.** With `O=C(c1ccc(Cl)cc1)N1CCN(c2ccc([N+](=O)[O-])c3ncccc23)CC1` as the molecule, how does the Potency read?
**A.** The Potency was “inactive”.

**Q.** How did the Potency turn out when `Fc1ccc(C(OCCCc2cnc[nH]2)c2ccc(F)cc2)cc1` was run?
**A.** Its Potency is “inactive”.

**Q.** For `NC(N)=NC(=O)c1nc(Cl)c(N2CCCCCC2)nc1N`, which Potency is on record?
**A.** The Potency was “inactive”.

**Q.** Which Potency does the source give for `Nc1nc(Cl)nc2c1ncn2[C@@H]1O[C@H](COP(=O)(O)OP(=O)(O)OP(=O)(O)O)[C@@H](O)[C@H]1O` here?
**A.** Its Potency is “inactive”.

**Q.** Which Potency does the source give for `NC(=S)c1ccc[n+]([C@@H]2O[C@@H](COP(=O)([O-])OP(=O)(O)OC[C@H]3O[C@@H](n4cnc5c(N)ncnc54)[C@H](OP(=O)(O)O)[C@@H]3O)C(O)C2O)c1` (some centres undefined) here?
**A.** The Potency was “inactive”.

**Q.** `O=C(O)CC[C@@H](C(=O)O)N1C(=O)c2ccccc2C1=O` was tested. Which Potency did it give?
**A.** Its Potency is “inactive”.

**Q.** `O=P(O)(O)C(Cl)(Cl)P(=O)(O)O` was tested. Which Potency did it give?
**A.** The Potency was “inactive”.

**Q.** How did the Potency turn out when `CCN(CC)c1ncnc2c1ncn2[C@@H]1O[C@H](COP(=O)(O)OP(=O)(O)C(Br)(Br)P(=O)(O)O)[C@@H](O)[C@H]1O` was run?
**A.** The Potency was “inactive”.

**Q.** Which Potency does the source give for `Fc1cccc(/C=N/N=C/c2cccc(F)c2)c1` here?
**A.** The Potency was “inactive”.

**Q.** How did the Potency turn out when `C[N+](C)(C)CCOP(=O)(O)OP(=O)([O-])OC[C@H]1O[C@@H](n2ccc(N)nc2=O)[C@H](O)[C@@H]1O` was run?
**A.** Its Potency is “inactive”.

**Q.** Which Potency does the source give for `N=c1ccn2c(n1)O[C@H]1[C@H](O)[C@@H](CO)O[C@H]12` here?
**A.** Its Potency is “inactive”.

**Q.** With `O=C1NC(=O)/C(=C/c2ccc3nccnc3c2)S1` as the molecule, how does the Potency read?
**A.** The Potency was “inactive”.

**Q.** With `C[N+]1(C)C2CC(OC(=O)[C@H](CO)c3ccccc3)CC1C1OC12` (some centres undefined) as the molecule, how does the Potency read?
**A.** Its Potency is “inactive”.

**Q.** For `CC1OC1P(=O)(O)O` (centres undefined), which Potency is on record?
**A.** The Potency was “inactive”.

**Q.** `Nc1ccn([C@@H]2O[C@H](CO)[C@@H](O)[C@@H]2O)c(=O)n1` was tested. Which Potency did it give?
**A.** The Potency was “inactive”.

**Q.** With `C=CC(C)=C[C@@]1(C)SC(=O)C(C)=C1O` as the molecule, how does the Potency read?
**A.** Its Potency is “inactive”.

**Q.** How did the Potency turn out when `O=[N+]([O-])c1ccc(CSc2ncnc3c2ncn3[C@@H]2O[C@H](CO)[C@@H](O)[C@H]2O)cc1` was run?
**A.** The Potency was “inactive”.

**Q.** Which Potency does the source give for `CCCCCCCCCCCCCCCCCC(=O)OC(CC(=O)O)C[N+](C)(C)C` (centres undefined) here?
**A.** Its Potency is “inactive”.

**Q.** With `O=C(c1ccc(OCCCc2cnc[nH]2)cc1)C1CC1` as the molecule, how does the Potency read?
**A.** The Potency was “inactive”.

**Q.** With `COc1ccc(Br)cc1S(=O)(=O)NC(=O)/C=C/c1ccccc1Cc1ccc2ccccc2c1` as the molecule, how does the Potency read?
**A.** The Potency was 5.32 µM (active).

**Q.** Which Potency does the source give for `CC(C)(NS(=O)(=O)c1ccc(Oc2ccc(F)cc2)cc1)C(=O)NO` here?
**A.** Its Potency is “inactive”.

**Q.** For `O=C1/C(=C/c2ccsc2)CC/C1=C\c1cccs1`, which Potency is on record?
**A.** Its Potency is “inactive”.

**Q.** Which Potency does the source give for `NCC1OC(O[C@H]2[C@H](O)[C@@H](OC3C(O)C(N)CC(N)C3OC3OC(CO)C(O)C(O)C3N)O[C@@H]2CO)C(N)C(O)C1O` (some centres undefined) here?
**A.** Its Potency is “inactive”.

**Q.** For `Nc1nc(Nc2ccccc2)nc2c1ncn2[C@@H]1O[C@H](CO)[C@@H](O)[C@H]1O`, which Potency is on record?
**A.** Its Potency is “inactive”.

**Q.** `OCC1O[C@H]([S-])[C@H](O)[C@@H](O)[C@@H]1O.[Au+]` (some centres undefined) was tested. Which Potency did it give?
**A.** The Potency was “inactive”.

**Q.** For `CO/N=C(\C(=O)N[C@@H]1C(=O)N2C(C(=O)O)=C(COC(C)=O)CS[C@H]12)c1csc(N)n1`, which Potency is on record?
**A.** The Potency was “inactive”.
